Source: PubChem
Compounds with a hit are over-represented: about 4.6% of the library has one in this group of screens.
Lassa entry inh = qHTS for Inhibitors of binding or entry into cells for Lassa Virus. Potency, µM (doses to about 37.9 µM), inactives show top-dose activity change, negative = inhibition, most hits filed as inhibitors. 300,000 compounds, 1.2% hits. Lassa virus pseudotype entry inhibition, cell reporter; calls by dose curve; tested in HEK293 cells; note: nearly all actives have a fitted effect of over 50% in size
VACV mCherry inh = qHTS for Stage-Specific Inhibitors of Vaccinia Orthopoxvirus: mCherry Reporter Primary qHTS; AID 720579, 2013; Vaccinia virus mCherry reporter infection, fluorescence; Potency, µM (doses to about 36.5 µM), for the others: top-dose activity change, negative = inhibition, most hits filed as inhibitors; 310,000 compounds, 0.63% hits; calls by dose curve; tested in A549 cells; note: nearly all actives have a fitted effect of over 35% in size
Vaccinia Venus = qHTS for Stage-Specific Inhibitors of Vaccinia Orthopoxvirus: Venus Reporter Primary qHTS; Vaccinia virus Venus reporter expression, fluorescence; Potency, µM (series often up to 36.5 µM), inactives show top-dose activity change, negative = inhibition, actives largely listed as inhibitors; 330,000 compounds, 0.46% hits; AID 720580, 2013; calls by dose curve; tested in A549 cells; note: nearly all actives have a fitted effect of over 30% in size
MARV entry inh = qHTS for inhibitors of binding or entry into cells for Marburg Virus; 300,000 compounds, 1.8% hits; Marburg virus pseudotyped entry inhibition, cell reporter; Potency, µM (highest dose often 37.8 µM), for inactives: at the highest dose activity change, negative = inhibition, most hits filed as inhibitors; calls by dose curve; tested in HEK293 cells
HCV inhibitor = qHTS Assay for Inhibitors of Hepatitis C Virus (HCV); 340,000 compounds, 3.4% hits; Potency, µM (titrated, usually from 41.8 µM), without a hit: at the top dose activity change, negative = inhibition, usual class: inhibitors; Huh7.5.1 HCVcc-Cre infection, luciferase reporter, 44 h; active = well fitted inhibition curve with a large enough effect; inconclusive = small, poorly fitted or top-dose-only effect, or another doubt; inactive = no such curve, though single readings can be large or run the other way
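Cells (1,000/well) were plated 4 h before compound, then infected with HCVcc-Cre virus (~0.5 moi). After 44 h further culture, infection was read as luciferase luminescence following a 15 min substrate incubation at room temperature.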
Active calls of the source: *; i = inactive; ? = inconclusive; nt = no result given; ! = not confirmed by another sample; [ ] = another dose, or the depositor's remark. % is set by controls: 0 for no effect and ±100 for the full control effect; potency is the fitted concentration of half-maximal effect.

SMILES | Lassa entry inh | VACV mCherry inh | Vaccinia Venus | MARV entry inh | HCV inhibitor
CC(=O)n1cc([C@@H]2C=C(C(=O)Nc3ccccc3)O[C@H](OCc3ccc(CO)cc3)C2)c2ccccc21 | nt | -14.7% | -26.1% | nt | ?
COc1cccc(N2CCN(c3ncnc4c3[nH]c3ccc(F)cc34)CC2C)c1 (stereo unspecified) | 2.82µM* | nt | 7.08µM* | ? | 1.58µM*
Cc1ccc(NC(=O)C(=O)NCC(c2cccnc2)N2CCN(Cc3ccccc3)CC2)cc1C (stereo unspecified) | -2.5%[46.1 µM] | -20.9% | -17.3% | nt | nt
Clc1ccc2c(c1)C(N1CCNCC1)=Nc1ccccc1O2 | ? | -22.6% | ? | 10.3µM*! | ?
CC(=O)c1ccccc1OCCOc1ccccc1C(C)=O | nt | nt | nt | nt | -15.5%
COC(=O)c1c(NC(=O)COc2c(C)cccc2C)sc2c1CCCC2 | 16.8%[46.1 µM] | -6.3% | 8.3% | nt | nt
CC(C)CCn1cnc2c(cnn2-c2ccc(F)cc2)c1=O | 3.1% | nt | -9.4% | ? | 10µM*
Cc1nc(C)c(C(=O)NNS(=O)(=O)c2ccc3ccccc3c2)s1 | ? | ? | -3.2% | -31.1% | 12.6µM*
COc1cc(NS(=O)(=O)c2cc3c(cc2C)n(C)c(=O)c(=O)n3C)cc(OC)c1 | ? | -13.5% | -7.5% | nt | nt
CN(C)S(=O)(=O)c1cccc(COc2ccccc2C(=O)Nc2ccccc2)c1 | ? | -11.8% | -14.4% | ? | ?
COc1ccccc1N1CCN(C(=O)c2c(-c3ccccc3Cl)noc2C)CC1 | ? | nt | ? | ? | 11.2µM*
COc1cc(CN2CCCC(n3cc(C(=O)N4CCCCC4)nn3)C2)cc(OC)c1OC (stereo unspecified) | nt | 0.9% | -4.3% | nt | nt
COC(=O)CS(=O)(=O)c1nnc([C@H](Cc2ccccc2)NC(=O)OC(C)(C)C)o1 | ? | -23.1% | 3.5% | ? | ?
Cc1ccc(NC(=O)Cn2c(=O)n(-c3ccc(C)cc3)c(=O)c3c2cnn3C)cc1 | 1.1%[46.1 µM] | -1.4% | -0.7% | 15.6%[46.1 µM] | nt
CCCNC(=O)c1ccc2c(=O)c(O)c(-c3ccc(C)cc3)[nH]c2c1 | nt | 12.6µM* | ? | nt | -20.1%[8.37 µM]
CCn1c(Sc2ccc([N+](=O)[O-])cn2)nnc1-c1ccco1 | ? | 12.6µM* | ? | ? | ?
CCN1C(=NCc2ccc(OC)cc2)NC(c2cccc(C(F)(F)F)c2)C(C(=O)OC)=C1C (stereo unspecified) | nt | nt | nt | 13.4%[14.2 µM] | nt
O=C1C=CC(O)(c2cc(=O)c3c(O)cc(O)cc3o2)C=C1 | ? | 11.2µM* | ? | ? | ?
CCCCCn1c(=O)[nH]c2cc(C(=O)NCc3ccccc3)ccc2c1=O | 2.3%[46.1 µM] | -4.8% | -1.4% | -3.5%[46.1 µM] | nt
Cc1cccnc1CN1CCN(C(=O)c2cc(COc3ccc4ncccc4c3)on2)CC1 | ? | ? | -26.0% | ? | 3.98µM*
COc1ccc(CC(=O)Nc2cccc(/C(C)=N/NC(=O)c3cccc([N+](=O)[O-])c3)c2)cc1 | 11.2µM* | -3.9% | -15.8% | ? | ?
O=C(c1cc(-c2ccncc2)nc2ccccc12)N1CCN(c2ncccn2)CC1 | -13.5% | -6.8% | -18.4% | 1.12µM* | ?
Cc1nn(C)c(C)c1NC(=O)COc1ccc(Cl)cc1 | nt | nt | nt | nt | 11.2µM*
Cc1nn(-c2ccccc2)c(C)c1/C=N/NC(=O)CSc1nnc(SCc2cccc3ccccc23)s1 | ? | -27.6% | -18.7% | ? | 14.1µM*
O=C(Nc1ccc(Oc2ccc(NC(=O)c3ccco3)c(NC(=O)c3ccco3)c2)cc1)c1ccco1 | 9.1% | -8.8% | -10.1% | ? | 25.1µM*
SMILES | Lassa entry inh | VACV mCherry inh | Vaccinia Venus | MARV entry inh | HCV inhibitor
Cc1ccc(NS(=O)(=O)c2ccc(C(=O)NC3CCN(Cc4ccccc4)CC3)cc2)cc1 | 11.2µM* | ? | ? | ? | ?
Cc1nn(-c2ccccc2)cc1/C=N/NC(N)=S | 9.1% | 11.2µM* | ? | -8.1% | -8.5%
COc1ccc(N=Nc2nc(-c3ccccc3)c(-c3ccccc3)[nH]2)cc1 | -5.2% | 7.7% | 16.6% | ? | ?
COc1ccc(C2Nc3ccccc3C(=O)N2Cc2ccco2)cc1OC (stereo unspecified) | nt | -2.5% | -15.0% | nt | nt
COc1cc2c(cc1Nc1nc(Nc3ccsc3C(N)=O)c3cc[nH]c3n1)N(C(=O)CN(C)C)CCC2 | 0.0705µM* | nt | nt | nt | nt
CCCC(=O)N1CCN(c2ccc(NC(=O)c3sc4ccccc4c3Cl)cc2)CC1 | -17.9% | i | -1.2% | -25.8% | 0.1%
CCc1ccc(C2=NN(c3ccc(S(N)(=O)=O)cc3)C(c3ccc(F)cc3)C2)cc1 (stereo unspecified) | 7.94µM* | ? | ? | ? | ?
CN(C)C(=O)CCc1ccc2c3c([nH]c2c1)[C@]1(CCC2CCCC2)[C@@H](C(=O)N2CCOCC2)C[C@H](CC(=O)NCc2cccc(C(F)(F)F)c2)C(=O)N1CC3 | nt | -24.0% | ? | nt | 25.1µM*
O=C(COc1ccc(Cl)cc1)Nc1cccc(S(=O)(=O)NCc2ccco2)c1 | nt | nt | nt | nt | 31.6µM*
COc1ccc2c(c1OC)CN1CCc3cc4c(cc3C1C2)OCO4 (stereo unspecified) | ? | -15.4% | -20.0% | ? | -27.5%
Cc1cc(C)c2c(-n3cccc3)c(C(=O)NCc3cccc(F)c3)sc2n1 | -1.2%[46.1 µM] | -8.0%[7.34 µM] | -6.0%[7.34 µM] | 6.5%[46.1 µM] | nt
Cc1cc(Cl)nc2nc(Cl)ccc12 | nt | 25.1% | -9.4% | nt | nt
COc1cccc(NC(=O)COC(=O)COc2cccc3c2OC(C)(C)C3)c1 | 2.0% | i | -13.1% | 23.9% | 18.3%
COc1ccc(CN2CCN(Cc3ccc(Br)cc3)CC2)c(OC)c1OC | nt | nt | nt | nt | 12.6µM*
CC1CCN(CCCCOc2ccc(Cl)cc2)CC1 | 6.3%[46.1 µM] | -0.3% | -22.2% | 7.94µM* | ?
CC1CCN(CCc2nc3cc(NC(=O)COc4ccc(Cl)cc4)ccc3n2C)CC1 | nt | -13.3%[7.34 µM] | -4.1%[7.34 µM] | nt | 11.2µM*
COC(=O)c1ccccc1C(=O)N1CCOc2ccc(CN3CCN(c4ccccn4)CC3)cc2C1 | nt | -3.8% | -7.2% | nt | nt
COc1ccc2[nH]c3c(c2c1)CCN1C(=O)C(CC(=O)NCc2ccco2)C[C@H](C(=O)N2CCCCC2)[C@@]31C (stereo partly specified) | nt | i | -8.1% | nt | -16.6%
Cc1cc(CN(C)C(=O)c2cc(COc3ccc4ncccc4c3)on2)on1 | ? | -3.0% | -14.1% | ? | 2.82µM*
Cc1c(Cc2ccc3c(c2)OCO3)sc(NC(=O)C2CC2)c1C(N)=O | 8.91µM* | ? | ? | 6.8%[46.1 µM] | -5.0%
COc1ccc(NC(=O)c2ccc(-c3csc(C)n3)cc2)cc1 | ? | i | 4.5% | ? | 7.08µM*
CC(C)C(=O)NC(=O)[C@@H]1CCCN1C(=O)C=Cc1ccccc1 | nt | nt | nt | 1.4%[14.2 µM] | nt
CCCN1CCCc2cc(CN(CCCN3CCOCC3)C(=O)Nc3ccc(Cl)c(Cl)c3)ccc21 | ? | -19.6% | -10.7% | nt | nt
CCc1ccccc1N(C)S(=O)(=O)c1ccc2c(c1)C(C)(C)C(=O)N2C | 1.1%[46.1 µM] | -12.1% | -7.0% | nt | nt
CCc1cccc2c(C(=O)CN3C(=O)N(C)C4(CCCCC4)C3=O)c[nH]c12 | nt | nt | nt | nt | 7.08µM*
